# Compounds without any hit were thinned out: in the full panel of roughly 83,000, 20% have a hit.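 Single-dose data. Exposure time 48 hours. Values below 10 considered active.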 A number with no mark means an inactive call. The source made the active and inactive calls.
# Columns and labels:
# Test in all cases: NCI-60 one-dose screen, 48 h (100 = growth as untreated, 0 = no growth, -100 = all killed)
# Settings in all cases: 10 µM unless noted
# T-47D breast = test system: T-47D breast
# BT-549 breast = test system: BT-549 breast
# MDA-MB-435 melanoma = test system: MDA-MB-435 melanoma
# SW-620 colon = test system: SW-620 colon
# MCF7 breast = test system: MCF7 breast
# HCT-116 colon = test system: HCT-116 colon
# HCC-2998 colon = test system: HCC-2998 colon
# KM12 colon = test system: KM12 colon
SMILES,growth (T-47D breast),growth (BT-549 breast),growth (MDA-MB-435 melanoma),growth (SW-620 colon),growth (MCF7 breast),growth (HCT-116 colon),growth (HCC-2998 colon),growth (KM12 colon)
OCc1cc(CN2CCCCC2)c(O)c2ncccc12,57.4%,59.7%,77%,39.7%,44.7%,44.1%,51.6%,30.2%
O=S(=O)(Nc1ccc(F)cc1)c1ccc(-c2cnc(C3CC3)o2)cc1,32.6%,52.8%,-10.3% (active),20.6%,16.3%,18.8%,56.4%,21.2%
Cc1ccc(C(=O)Nc2ccc(CN3CCN(C)CC3)c(C(F)(F)F)c2)cc1C#Cc1cnc(N)cc1C#N,-4.9% (active),13.9%,-90.7% (active),-81.2% (active),-75.5% (active),-87% (active),-77.3% (active),-69.8% (active)
Cn1cc(-c2csc(-c3c[nH]c4ccc(F)cc34)n2)c2cnccc21,-65% (active),76.6%,-90.5% (active),-86.7% (active),-25.1% (active),-89.9% (active),-54.9% (active),-11.8% (active)
Clc1ccc(CNc2ccc3nc(CCC4CCCCC4)[nH]c3c2)cc1,24.3%,83.3%,66.4%,26.2%,37.9%,36.2%,-57.6% (active),50.7%
CC[C@]1(O)CC2CN(CCc3c([nH]c4ccccc34)C(C(=O)OC)(c3cc4c(cc3OC)N(C=O)[C@H]3[C@@](O)(C(=O)OC)[C@H](OC(C)=O)[C@]5(CC)[C@@H]6C[C@@H]6CN6CC[C@]43[C@@H]65)C2)C1 (stereo partly specified),72.1%,-2.67% (active),-53.2% (active),23.1%,12.1%,-17.5% (active),12.2%,-17.5% (active)
O=C1/C(=C/c2cn(-c3ccccc3)nc2-c2ccccc2)SC(=S)N1c1ccccc1,99.1%,98%,98.3%,99.8%,93.8%,102%,96.6%,101%
COc1ccc(CCNC(=O)COc2cc3c(Nc4ccc(F)c(Cl)c4)ncnc3cc2OC)cc1OC,70%,99.5%,97.2%,101%,91.9%,107%,101%,96.9%
O=C(c1ccc(Nc2nccc(NCCCNc3ccnc4cc(Cl)ccc34)n2)cc1)N1CCCCC1,54.3%,64.9%,34.1%,26.3%,23.1%,26.7%,26%,37.5%
O=C(Nc1ccc(F)cc1)c1cc2cc(Nc3nc(-c4ccccc4)nc4ccccc34)ccc2oc1=O,95.7%,100%,108%,107%,97.9%,96.3%,113%,102%
CCn1cc(C(=O)NN=C2CCCC2)c(=O)c2ccc(C)nc21,89%,83.5%,86.9%,93%,83.4%,89.1%,89.6%,94.7%
C#CCn1cnc2cnc(Nc3cccc(NC(=O)CCl)c3)nc21,5.42% [6.25 µM] (active),3.26% [6.25 µM] (active),-19.6% [6.25 µM] (active),0.405% [6.25 µM] (active),-6.48% [6.25 µM] (active),-30.2% [6.25 µM] (active),-11.4% [6.25 µM] (active),-2.39% [6.25 µM] (active)

# From PubChem BioAssay (NCI)
